HT1080 IDH1KD tx: HT-1080 IDH1 knockdown cell toxicity (counter line); AID 686971; Potency, µM (series often up to 46.1 µM), most hits filed as cytotoxic; 360,000 compounds, 2% hits; HT-1080 IDH1 knockdown viability, ATP luminescence, 48 h
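In this qHTS, HT-1080 cells depleted of IDH1 are exposed for 48 h at 37 °C to compound titrations. Toxicity is scored from CellTiter-Glo luminescence, with DMSO as full viability and medium alone as none.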
HT1080-NT tox: kills 2HG-producing HT-1080-NT fibrosarcoma cells. HT-1080-NT fibrosarcoma viability, CellTiter-Glo ATP luminescence, 48 h. Potency, µM (doses to about 46.1 µM), most hits filed as cytotoxic. 360,000 compounds, 1.6% hits. AID 686970;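 also: NT is the 2HG producing partner of a matched IDH1 knockdown line; nearly all actives have a fitted effect of over 55% in size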
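750 cells/well, RPMI + 5% FBS; 2 h settle, compound pin-transfer, 48 h at 37 degrees C. CellTiter-Glo 10 min RT, luminescence. Normalized to DMSO and media-only wells.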
KB-3-1 cytotox: KB-3-1 parental cell cytotoxicity. KB-3-1 viability, CellTiter-Glo ATP luminescence, 72 h. Potency, µM (titrated, usually from 46.1 µM), usual class: cytotoxic. 400,000 compounds, 1.4% hits; also: nearly all actives have a fitted effect of over 60% in size
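Parental KB-3-1 viability, qHTS format: 72 h compound exposure, 37 °C; CellTiter-Glo; media-only wells and DMSO plates as controls; concentration-effect fits on corrected data.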
MCF10A rerep: induces DNA re-replication in MCF 10a normal breast cells. MCF 10A DNA re-replication, Hoechst nuclear intensity, 48 h. 350,000 compounds, 2.9% hits. Potency, µM (series often up to 46.1 µM), actives largely listed as activators; also: nearly all actives have a fitted effect of over 50% in size
KB-V1 MDR tox: KB-V1 MDR subline cytotoxicity; AID 1347076; Potency, µM (top dose mostly 46.1 µM), usual class: cytotoxic; 400,000 compounds, 3.4% hits; KB-V1 MDR cells viability, CellTiter-Glo, 72 h; also: nearly all actives have a fitted effect of over 60% in size
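Cells of the MDR subline KB-V1 are plated, dosed with compound at multiple concentrations, and incubated 72 h at 37 degrees C; CellTiter-Glo is then added and luminescence read after 10 min.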
SW480 rereplic: inducers of DNA re-replication in SW480 colon cancer cells; SW480 DNA re-replication, Hoechst DNA content imaging, 48 h; Potency, µM (doses to about 46.1 µM), actives largely listed as activators; 340,000 compounds, 1.8% hits; AID 624297; also: nearly all actives have a fitted effect of over 55% in size
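Quantitative HTS format with DMSO vehicle controls; 48 hr drug incubation at 37 C, then 40 min Hoechst staining and scanning imager measurement at 405 nm excitation.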
Each line names hits and unclear results; the compound was inactive in the other large screens; ! = not confirmed by another sample. In the library only some 8% were active in any assay of this set; here they are far more common. Calls follow the shape of the dose curve; as a rule, active = well fitted curve in the direction sought with a large enough effect; inconclusive = small, poorly fitted or top-dose-only effect, or another doubt; inactive = no such curve, though single readings can be large; an effect the other way counts as inactive or inconclusive.

COc1ccccc1Nc1nc(N)nc(-c2oc3ccccc3c2C)n1	MCF10A rerep inconclusive, SW480 rereplic 7.31µM
CCOC(=O)N1CCN(C(=O)C2CCN(C(=O)c3cc4sccc4n3CC)CC2)CC1	none
CSc1nc2c([nH]1)c(=S)n(C)c(=O)n2C	none
CC(C)NS(=O)(=O)c1ccc(OCC(=O)NCc2ccc3c(c2)OCO3)c(Cl)c1	none
COc1ccc(/C=C/C(=O)N2CCC(C(N)=O)CC2)cc1S(=O)(=O)N1CCOCC1	none
CCOC(=O)COc1ccc2c3c(c(=O)oc2c1C)CCC3	MCF10A rerep inconclusive
CCOC(=O)c1c(NC(=O)C(F)(OC)C(F)(F)F)sc(C(=O)N2CCCCC2)c1C (centres undefined)	none
COc1ccc(-n2c(C)cc(C(=O)CN3CCC(C)CC3)c2C)cc1	MCF10A rerep 0.581µM
Cc1cc(C)cc(NS(=O)(=O)c2ccc3[nH]cc(C(=O)NCc4ccco4)c(=O)c3c2)c1	HT1080 IDH1KD tx 5.2µM, HT1080-NT tox 2.6µM, KB-3-1 cytotox 7.3µM
N#Cc1nc(Cc2cccc3ccccc23)oc1NCC1CCCO1 (centres undefined)	KB-V1 MDR tox 16µM
COc1ccc(-n2nc(C(=O)NCC(=O)N3CCN(c4ccccc4F)CC3)c3ccccc3c2=O)cc1	none
COc1cccc(NC(=O)c2ccccc2Oc2ccccc2)c1	none
CN1C(=O)S/C(=C\c2ccccc2OCc2ccc(C(=O)O)cc2)C1=O	MCF10A rerep inconclusive, KB-V1 MDR tox inconclusive
O=C(OCCN1CCCCC1)c1ccccc1Cl	none
CC1CC(C)(C)N(C(=O)CSc2ccc(-c3ccc(F)cc3)nn2)c2ccccc21 (centres undefined)	HT1080 IDH1KD tx inconclusive, HT1080-NT tox inconclusive, KB-V1 MDR tox 21µM, SW480 rereplic inconclusive
COc1cccc(CNC(=O)C23CN(Cc4ccccc4)CC2C(c2ccc([N+](=O)[O-])cc2)=NO3)c1 (centres undefined)	KB-V1 MDR tox 13µM
CN(C)CCCNS(=O)(=O)c1ccc(NC2CCCCCC2)c([N+](=O)[O-])c1	HT1080 IDH1KD tx inconclusive, HT1080-NT tox inconclusive, KB-3-1 cytotox 18µM, MCF10A rerep inconclusive, KB-V1 MDR tox inconclusive, SW480 rereplic inconclusive
Cc1ccc(S(=O)(=O)NCC(c2ccco2)N2CCc3ccccc3C2)cc1 (centres undefined)	none
CC(C)CN(CC(C)C)S(=O)(=O)N1CCC(C(=O)N2CCc3ccccc3C2)CC1	MCF10A rerep inconclusive, KB-V1 MDR tox inconclusive
COc1ccc(/C=C/C(=O)Nc2ccc(C)c(S(=O)(=O)N3CCOCC3)c2)cc1	HT1080 IDH1KD tx 21µM, HT1080-NT tox inconclusive, KB-V1 MDR tox 4.1µM
COc1ccccc1NC(=O)N(Cc1cccs1)Cc1cc2cc3c(cc2[nH]c1=O)OCO3	HT1080 IDH1KD tx inconclusive, HT1080-NT tox inconclusive, KB-3-1 cytotox inconclusive, MCF10A rerep 20.6µM, KB-V1 MDR tox inconclusive, SW480 rereplic inconclusive
CCc1nnc(NC(=O)CCC(=O)N2CCCC(O)C2)s1 (centres undefined)	none
CCCN(C(=O)/C=C/c1ccc(S(=O)(=O)N(CC)CC)cc1)C1CCS(=O)(=O)C1 (centres undefined)	KB-V1 MDR tox 23µM
CCCCC(C)Sc1nc2c([nH]1)c(=S)n(C)c(=O)n2C (centres undefined)	HT1080 IDH1KD tx inconclusive, KB-3-1 cytotox inconclusive, MCF10A rerep inconclusive, KB-V1 MDR tox 4.1µM
O=C(c1ccc(S(=O)(=O)N2CCCCC2)cc1)N1CCN(Cc2ccc3c(c2)OCO3)CC1	KB-3-1 cytotox inconclusive, KB-V1 MDR tox 2.6µM
COc1ccccc1C(=O)NCCC(=O)N(C)CC(=O)Nc1ccccc1Br	none
Cc1cc(C)c2ccc3c(C)c(C)nc3c2[nH]1	HT1080 IDH1KD tx inconclusive, HT1080-NT tox inconclusive, KB-3-1 cytotox inconclusive, MCF10A rerep 20.6µM, KB-V1 MDR tox 16.4µM, SW480 rereplic inconclusive
O=C(O)C1(Nc2ccccc2Cl)CCCC1	none
O=S(=O)(c1ccc(F)cc1)N(CC(O)Cn1c2ccccc2c2ccccc21)c1ccccc1 (centres undefined)	none (no result: HT1080 IDH1KD tx, HT1080-NT tox, MCF10A rerep, SW480 rereplic)
COc1ccc(C(=O)Nc2nc3c(s2)CCCC3)cc1S(=O)(=O)N1CCCc2ccccc21	HT1080 IDH1KD tx inconclusive, KB-3-1 cytotox inconclusive, MCF10A rerep inconclusive, KB-V1 MDR tox 5.2µM, SW480 rereplic inconclusive
N#Cc1c(NC(=O)COC(=O)C2=COCCO2)sc2c1CCCC2	none (no result: MCF10A rerep, SW480 rereplic)
O=c1[nH]c(Nc2nc3ccccc3o2)nc2c1CCCC2	HT1080 IDH1KD tx 4µM, HT1080-NT tox 2.2µM, KB-V1 MDR tox inconclusive
CCN(CC)S(=O)(=O)c1ccc(N2CCN(c3cccc(OC)c3)CC2)c([N+](=O)[O-])c1	HT1080 IDH1KD tx inconclusive, KB-V1 MDR tox 2.91µM
COc1ccc(-c2nc(CCl)cs2)cc1	MCF10A rerep inconclusive
Oc1cccc(C=NN=C2c3ccccc3-c3ccccc32)c1	MCF10A rerep inconclusive, KB-V1 MDR tox 18.4µM
COCCNC(=O)/C(C#N)=C/c1ccc2c(c1)OCO2	KB-3-1 cytotox inconclusive, KB-V1 MDR tox inconclusive
COc1ccc2nc(NC(=O)c3ccc([N+](=O)[O-])o3)sc2c1	HT1080 IDH1KD tx 18µM, HT1080-NT tox inconclusive, KB-3-1 cytotox 18µM, MCF10A rerep 4.6µM, KB-V1 MDR tox inconclusive, SW480 rereplic 7.3µM
CSc1nc(N(C)NC(=O)c2ccc(F)cc2)c2ccccc2n1	HT1080 IDH1KD tx 0.52µM, HT1080-NT tox inconclusive, KB-3-1 cytotox 0.65µM, MCF10A rerep 1.8µM, KB-V1 MDR tox 1µM, SW480 rereplic 2.3µM
CC(NC(=O)C(NC(=O)C1CCCN1C(=O)OC(C)(C)C)C(C)C)C(N)=O (centres undefined)	SW480 rereplic inconclusive
OCC[C@H]1C[C@@H](O)[C@H](O)[C@]2(Cc3ccccc3O2)O1	none
O=C(NC1CCCCCC1)c1cc2c(=O)n3ccccc3nc2s1	HT1080-NT tox inconclusive, MCF10A rerep 21µM, SW480 rereplic 18µM
O=S(=O)(c1ccc(F)cc1)c1snnc1-c1ccccc1	HT1080 IDH1KD tx inconclusive, HT1080-NT tox 6.5µM, KB-3-1 cytotox 13µM, MCF10A rerep 7.3µM
O=C(c1nn(Cc2ccccc2)c(=O)c2ccccc12)N1CCc2ccccc2C1	KB-V1 MDR tox inconclusive
CCC(C)(C)NC(=O)/C=C/c1ccc(OC)c(S(=O)(=O)N2CCOCC2)c1	none (no result: SW480 rereplic)
CCC(=O)Nc1ccc(/C=C(\C(C)=O)C(=O)c2ccccc2)cc1	HT1080 IDH1KD tx 16.4µM, HT1080-NT tox 18.4µM, KB-3-1 cytotox inconclusive, MCF10A rerep inconclusive
O=C(NCCCn1ccnc1)c1ccc(Br)cc1	none
Cc1cc(C(=O)N2CC=C(c3ccccc3)CC2)c2ccccc2n1	HT1080 IDH1KD tx 1.6µM, HT1080-NT tox inconclusive, KB-3-1 cytotox inconclusive, MCF10A rerep inconclusive, KB-V1 MDR tox 1.5µM, SW480 rereplic 1.3µM
Cc1cccc(N2CCN(Cc3ccc([N+](=O)[O-])o3)CC2)c1C	SW480 rereplic inconclusive
